Counter-ions that a name gives are not always drawn.
Legend:
HCC1937 = experiment: relative cell viability, compound + erastin, vs DMSO (fraction of DMSO control); higher = less growth inhibition; conditions: 72 h
MDA-MB-231 = experiment: as above; conditions: 72 h
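Further: viability read by CCK-8 kit in 96-well plates, part of a combination screen pairing lipid-metabolism-targeting compounds with erastin.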

SMILES	relative cell viability (HCC1937)	relative cell viability (MDA-MB-231)
CC1=C[C@]2(O)O[C@@]3(CC2=C(C)C)[C@@H](C)CC[C@@H]13 [Curcumenol] + CCOc1ccccc1-n1c(C(C)N2CCN(C(=O)COc3ccc(Cl)cc3)CC2)nc2ccccc2c1=O [erastin]	0.55	0.639
NC(=O)c1ncn([C@@H]2O[C@H](CO)[C@@H](O)[C@H]2O)c1N [AICAR (Acadesine)] + CCOc1ccccc1-n1c(C(C)N2CCN(C(=O)COc3ccc(Cl)cc3)CC2)nc2ccccc2c1=O [erastin]	0.85	0.973
C[C@@H]1O[C@@H](O[C@H]2[C@H](Oc3cc(O)c4c(c3)O[C@H](c3ccc(O)cc3)CC4=O)O[C@H](CO)[C@@H](O)[C@@H]2O)[C@H](O)[C@H](O)[C@H]1O [Naringin] + CCOc1ccccc1-n1c(C(C)N2CCN(C(=O)COc3ccc(Cl)cc3)CC2)nc2ccccc2c1=O [erastin]	0.902	0.632
CS(=O)(=O)c1ccc(-c2nnc(/C=C/c3nnc(-c4ccc(C#N)cc4)o3)n2-c2ccccc2Cl)nc1 + CCOc1ccccc1-n1c(C(C)N2CCN(C(=O)COc3ccc(Cl)cc3)CC2)nc2ccccc2c1=O [erastin]	0.735	0.668
CC(C)=CCC[C@](C)(O[C@@H]1O[C@H](CO)[C@@H](O)[C@H](O)[C@H]1O)[C@H]1CC[C@]2(C)[C@@H]1[C@H](O)C[C@@H]1[C@@]3(C)CC[C@H](O[C@@H]4O[C@H](CO)[C@@H](O)[C@H](O)[C@H]4O[C@@H]4O[C@H](CO)[C@@H](O)[C@H](O)[C@H]4O)C(C)(C)[C@@H]3CC[C@]12C [Ginsenoside Rd] + CCOc1ccccc1-n1c(C(C)N2CCN(C(=O)COc3ccc(Cl)cc3)CC2)nc2ccccc2c1=O [erastin]	0.355	0.317
CC(=O)Nc1nc(C)c(S(=O)(=O)Nc2ccc(C(O)(C(F)(F)F)C(F)(F)F)cc2)s1 + CCOc1ccccc1-n1c(C(C)N2CCN(C(=O)COc3ccc(Cl)cc3)CC2)nc2ccccc2c1=O [erastin]	0.956	1.1
C/C=C/c1cc(OC)c(OC)cc1OC [alpha-Asarone] + CCOc1ccccc1-n1c(C(C)N2CCN(C(=O)COc3ccc(Cl)cc3)CC2)nc2ccccc2c1=O [erastin]	0.594	0.774
OC[C@H]1O[C@@H](Oc2cc(O)cc(/C=C/c3ccc(O)cc3)c2)[C@H](O)[C@@H](O)[C@@H]1O [Polydatin] + CCOc1ccccc1-n1c(C(C)N2CCN(C(=O)COc3ccc(Cl)cc3)CC2)nc2ccccc2c1=O [erastin]	0.78	0.601
CN(CCOc1ccc(CC2SC(=O)NC2=O)cc1)c1ccccn1 (stereo not given) [Rosiglitazone maleate] + CCOc1ccccc1-n1c(C(C)N2CCN(C(=O)COc3ccc(Cl)cc3)CC2)nc2ccccc2c1=O [erastin]	0.824	0.965
N=C(N)NCCC(=O)O [3-Guanidinopropionic Acid] + CCOc1ccccc1-n1c(C(C)N2CCN(C(=O)COc3ccc(Cl)cc3)CC2)nc2ccccc2c1=O [erastin]	0.714	0.852
C=CCc1ccc(O)c(-c2cc(CC=C)ccc2O)c1 [Magnolol] + CCOc1ccccc1-n1c(C(C)N2CCN(C(=O)COc3ccc(Cl)cc3)CC2)nc2ccccc2c1=O [erastin]	0.99	1.02
O=C(CBr)c1ccc(O)cc1 [PTP Inhibitor I] + CCOc1ccccc1-n1c(C(C)N2CCN(C(=O)COc3ccc(Cl)cc3)CC2)nc2ccccc2c1=O [erastin]	0.717	0.64
NNC(=O)c1nn(Cc2ccc(Cl)cc2Cl)c2ccccc12 [Adjudin] + CCOc1ccccc1-n1c(C(C)N2CCN(C(=O)COc3ccc(Cl)cc3)CC2)nc2ccccc2c1=O [erastin]	0.557	0.711
CC1(C)CC[C@]2(C(=O)O[C@@H]3O[C@H](CO)[C@@H](O)[C@H](O)[C@H]3O)CC[C@]3(C)C(=CC[C@@H]4[C@@]5(C)CC[C@H](O[C@@H]6O[C@H](C(=O)O)[C@@H](O)[C@H](O)[C@H]6O[C@@H]6O[C@H](CO)[C@@H](O)[C@H](O)[C@H]6O)C(C)(C)[C@@H]5CC[C@]43C)[C@@H]2C1 [Ginsenoside Ro] + CCOc1ccccc1-n1c(C(C)N2CCN(C(=O)COc3ccc(Cl)cc3)CC2)nc2ccccc2c1=O [erastin]	0.703	0.726
COc1cccc(-n2c(=O)[nH]c3cc(Cl)n(-c4ccc(-c5cccc(OC)c5O)cc4)c3c2=O)c1 + CCOc1ccccc1-n1c(C(C)N2CCN(C(=O)COc3ccc(Cl)cc3)CC2)nc2ccccc2c1=O [erastin]	0.66	0.852
CN(C)C(=O)Nc1cccc(-c2ccc(N(C)C)cc2)c1 [Atglistatin] + CCOc1ccccc1-n1c(C(C)N2CCN(C(=O)COc3ccc(Cl)cc3)CC2)nc2ccccc2c1=O [erastin]	0.438	1.06
CC(C)C1=CC2=CC[C@@H]3[C@](C)(CCC[C@@]3(C)C(=O)O)[C@H]2CC1 [Abietic Acid] + CCOc1ccccc1-n1c(C(C)N2CCN(C(=O)COc3ccc(Cl)cc3)CC2)nc2ccccc2c1=O [erastin]	0.673	1.04
CC(C)(O)[C@@H]1Cc2cc3ccc(=O)oc3cc2O1 [marmesin] + CCOc1ccccc1-n1c(C(C)N2CCN(C(=O)COc3ccc(Cl)cc3)CC2)nc2ccccc2c1=O [erastin]	0.645	0.646

SMILES	relative cell viability (HCC1937)	relative cell viability (MDA-MB-231)
CC(C)c1nc(N(C)S(C)(=O)=O)nc(-c2ccc(F)cc2)c1/C=C/[C@@H](O)C[C@@H](O)CC(=O)O [Rosuvastatin] + CCOc1ccccc1-n1c(C(C)N2CCN(C(=O)COc3ccc(Cl)cc3)CC2)nc2ccccc2c1=O [erastin]	0.656	0.781
CCCCCCCCCCCC1=C(O)C(=O)C=C(O)C1=O [Embelin] + CCOc1ccccc1-n1c(C(C)N2CCN(C(=O)COc3ccc(Cl)cc3)CC2)nc2ccccc2c1=O [erastin]	0.72	0.575
CC(c1cc2ccccc2s1)N(O)C(N)=O (stereo not given) [Zileuton] + CCOc1ccccc1-n1c(C(C)N2CCN(C(=O)COc3ccc(Cl)cc3)CC2)nc2ccccc2c1=O [erastin]	0.847	0.595
O=C(NN1CCCCC1)c1nn(-c2ccc(Cl)cc2Cl)c(-c2ccc(C#Cc3ccc(C(F)(F)F)cc3)s2)c1CNS(=O)(=O)N1CCCC1 + CCOc1ccccc1-n1c(C(C)N2CCN(C(=O)COc3ccc(Cl)cc3)CC2)nc2ccccc2c1=O [erastin]	0.496	0.395
CC(=O)O[C@H](CC=C(C)C)C1=CC(=O)c2c(O)ccc(O)c2C1=O [Acetyl shikonin] + CCOc1ccccc1-n1c(C(C)N2CCN(C(=O)COc3ccc(Cl)cc3)CC2)nc2ccccc2c1=O [erastin]	0.617	0.877
Cc1ccc(CN(CC(O)COc2cccc3[nH]ccc23)C(C)(C)C)cc1 (stereo not given) + CCOc1ccccc1-n1c(C(C)N2CCN(C(=O)COc3ccc(Cl)cc3)CC2)nc2ccccc2c1=O [erastin]	0.731	0.846
O=c1oc2ccccc2cc1O [3-Hydroxycoumarin] + CCOc1ccccc1-n1c(C(C)N2CCN(C(=O)COc3ccc(Cl)cc3)CC2)nc2ccccc2c1=O [erastin]	0.61	0.741
O=C(NNc1ccccc1)c1ccncc1 [PluriSln 1] + CCOc1ccccc1-n1c(C(C)N2CCN(C(=O)COc3ccc(Cl)cc3)CC2)nc2ccccc2c1=O [erastin]	0.518	0.696
CNC(=O)c1cccc(NC(=O)N2CCC(Oc3ccccc3Cl)CC2)c1 + CCOc1ccccc1-n1c(C(C)N2CCN(C(=O)COc3ccc(Cl)cc3)CC2)nc2ccccc2c1=O [erastin]	0.566	0.523
CC(C)(Oc1ccc(Cl)cc1)C(=O)O [Clofibric acid] + CCOc1ccccc1-n1c(C(C)N2CCN(C(=O)COc3ccc(Cl)cc3)CC2)nc2ccccc2c1=O [erastin]	0.923	0.592
O=C(Nc1ccccc1)c1cc([N+](=O)[O-])ccc1Cl + CCOc1ccccc1-n1c(C(C)N2CCN(C(=O)COc3ccc(Cl)cc3)CC2)nc2ccccc2c1=O [erastin]	0.71	0.706
CC(C)(Oc1ccc(C2CC2(Cl)Cl)cc1)C(=O)O (stereo not given) [Ciprofibrate] + CCOc1ccccc1-n1c(C(C)N2CCN(C(=O)COc3ccc(Cl)cc3)CC2)nc2ccccc2c1=O [erastin]	0.848	0.628
O=C(c1c2ccccc2cc2ccccc12)N1CCC(N2CCC[C@@H](C(=O)N3CCOCC3)C2)CC1 + CCOc1ccccc1-n1c(C(C)N2CCN(C(=O)COc3ccc(Cl)cc3)CC2)nc2ccccc2c1=O [erastin]	0.514	0.483
CCOc1cc(CC(=O)N[C@@H](CC(C)C)c2ccccc2N2CCCCC2)ccc1C(=O)O [Repaglinide] + CCOc1ccccc1-n1c(C(C)N2CCN(C(=O)COc3ccc(Cl)cc3)CC2)nc2ccccc2c1=O [erastin]	0.711	0.566
Cn1c2cc([S+](C)[O-])sc2c2cnn(Cc3cccc(N)c3)c(=O)c21 (stereo not given) + CCOc1ccccc1-n1c(C(C)N2CCN(C(=O)COc3ccc(Cl)cc3)CC2)nc2ccccc2c1=O [erastin]	0.61	0.745
O=C1C=CC[C@@H]2[C@H]3CCCN4CCC[C@@H](CN12)[C@@H]34 [Sophocarpine] + CCOc1ccccc1-n1c(C(C)N2CCN(C(=O)COc3ccc(Cl)cc3)CC2)nc2ccccc2c1=O [erastin]	0.705	0.856
N#Cc1c(O)c2c(-c3ccc(-c4ccccc4O)cc3)csc2[nH]c1=O + CCOc1ccccc1-n1c(C(C)N2CCN(C(=O)COc3ccc(Cl)cc3)CC2)nc2ccccc2c1=O [erastin]	0.521	0.51
